Out of some 2,300 compounds screened, about 1,400 (61%) were called active. Another 29% or so got no clear call; they are omitted. The set was probably picked from earlier hits. The list shows a part of the results. Unmarked numbers belong to inactive results. The call rests on the fitted dose curve; in most records, active means well fitted inhibition curve with a large enough effect; inconclusive means small, poorly fitted or top-dose-only effect, or effect the other way; inactive means no such curve, though single readings can be large or run the other way.
On the % scale 0 is the no-effect control and ±100 the full control effect; potency means the concentration at half of the fitted maximal effect.

A short description of this test: Confirmation screen for delayed death inhibitors of the malarial parasite plastid, 96 hour incubation. Further: nearly all actives have a fitted effect of over 60% in size. To be noted: P. falciparum luciferase growth in erythrocytes; series mostly up to 28.7 µM; activity change, negative = inhibition: at the top concentration. The procedure, abridged: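 Two-generation (96 h, 37 C) exposure of P. falciparum carrying an integrated firefly luciferase reporter in erythrocytes, 0.1% parasitemia and 2% hematocrit final, Albumax-supplemented RPMI. Luminescence decrease measures growth inhibition.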
For the compound `CSc1ccc(/C=C/C(=O)c2ccc(NC(=O)C(C)C)cc2)cc1`, the “activity change, negative = inhibition” value was -105%. As to `Cn1c(=O)c(=O)n(C)c2cc(N3CCCCC3)c(NS(=O)(=O)c3ccc(Br)cc3)cc21`, the Potency was 12.6 µM (active). Same read-out and setting: to `Cc1cccc(CN2C(=O)c3ccccc3S(=O)(=O)c3ccc(C(=O)NCCCN4CCCC4)cc32)c1` belongs 1.58 µM (active). Same read-out and setting: to `Cc1cccc(-n2ncc3c2CCCC3NC(=O)C2=CC(=O)CC(C)(C)O2)c1C` (configuration not stated) belongs 12.6 µM (active).

Turning to `CCCc1c(C)c2cccc(C)c2[nH]c1=O`, the “activity change, negative = inhibition” value was -24%.

For the compound `Clc1cccc(CN2CCc3c([nH]c4ccccc34)C2)c1`, the Potency was 12.6 µM (active).

As for `Cc1oc(-c2ccccc2Cl)nc1CSCC(=O)N1CCCC1`, the Potency was 11.2 µM (active). Regarding `COc1cccc(/C=C/C(=O)c2ccc(NS(=O)(=O)c3ccc(C)cc3)cc2)c1`, the Potency was 15.8 µM (active). For the compound `COc1ccc(NS(=O)(=O)c2ccc(N3CCOCC3)c(NC(=O)c3ccc(OC)cc3)c2)cc1`, the Potency is 11.2 µM (active). The same measure, in the same setting: the value for `CCOc1ccc(-c2c(C(=O)N/N=C/c3ccc(OC(C)C)cc3)nnn2-c2nonc2N)cc1` was 12.6 µM (active); that for `CSc1ccccc1OCc1cc(C(=O)NCCCn2nc(C)cc2C)no1` was 12.6 µM (active). Same read-out and setting: the value for `COc1ccc(CN2C(=O)c3ccccc3C2C(=O)NC2CCC(C)CC2)c(OC)c1` (configuration not stated) was 7.08 µM (active). For the compound `CC1=C(C(=O)NC2CC(C)(C)Cc3c2cnn3-c2ccc(C)cc2)OCCO1` (configuration not stated), the Potency was 11.2 µM (active). Turning to `O=C(Cn1c(=O)sc2ccccc21)Nc1nc2c(s1)CCCC2`, the “activity change, negative = inhibition” value was 19.7%. Still for that read-out and setting: the value for `Cc1noc(C)c1C(=O)Nc1nc(-c2ccc(F)cc2)cs1` was 8.57%.

With `S=C(Nc1ccccc1Cl)N(Cc1ccccc1)Cc1cccnc1`, the Potency was 11.2 µM (active). Regarding `O=C(CSc1c2c(nc3ccccc13)CCCC2)NCc1ccco1`, the “activity change, negative = inhibition” value is -8%.

`O=C(Nc1ccc(N2CCN(C(=O)c3cccs3)CC2)cc1)c1ccc([N+](=O)[O-])o1`: the Potency was 2.24 µM (active). As for `CCOC(=O)N1CCN(C(=O)c2ccc3c(c2)N(Cc2cc(C)ccc2C)C(=O)c2ccccc2S3=O)CC1` (configuration not stated), the Potency is 3.98 µM (active). In the case of `O=C(CNC(=O)C1CCCCC1)OC(C(=O)c1ccccc1)c1ccccc1` (configuration not stated), the Potency was 15.8 µM (active). Consider `CCCN1CCC(NC(=O)CC2C(=O)NCCN2Cc2cccc(OC)c2)CC1` (configuration not stated), for which the “activity change, negative = inhibition” value was -2.53%. In the case of `COc1ccc(/C=C2\N=C(SC)N(c3ccccc3OC)C2=O)cc1`, the Potency is 12.6 µM (active). The same measure, in the same setting: to `Cc1cc(C)cc(NC(=O)c2ccc(CN3CCc4ccccc4C3)cc2)c1` belongs 11.2 µM (active); to `CCO[C@H]1OC(C(=O)N2CCN(Cc3ccc4c(c3)OCO4)CC2)=C[C@@H](c2ccc(C(F)(F)F)cc2)[C@@H]1CCCO`, 2 µM (active); to `Cc1ccc(-c2csc(N/N=C/c3ccco3)n2)c(C)c1`, 14.1 µM (active). As for `Cc1nn(Cc2ccccc2Cl)c(C)c1C(=O)Nc1nnc(C2CC2)s1`, the Potency was 11.2 µM (active). With `OC1(c2cccs2)CN(c2ccc(Br)cc2)C2=[N+]1CCCS2` (configuration not stated), the Potency was 8.91 µM (active).

(Values after PubChem BioAssay AID504848 (National Center for Advancing Translational Sciences (NCATS), 2011).)
